An excerpt weighted towards active compounds, which were near 2.4% of everything screened.
CHT PAM: allosteric activators of human choline transporter CHT | B-score at 10 µM | CHT-expressing cells, membrane potential dye, choline EC20; stronger effect = higher value; LV-AA mutant CHT in HEK293 cells | 310,000 compounds, 0.49% hits;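 active = initial fluorescence not abnormally high and integrated response B-score, plate-corrected, over 3 SD above library mean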
Target sequence (Q9GZV3 whole entry, looked up): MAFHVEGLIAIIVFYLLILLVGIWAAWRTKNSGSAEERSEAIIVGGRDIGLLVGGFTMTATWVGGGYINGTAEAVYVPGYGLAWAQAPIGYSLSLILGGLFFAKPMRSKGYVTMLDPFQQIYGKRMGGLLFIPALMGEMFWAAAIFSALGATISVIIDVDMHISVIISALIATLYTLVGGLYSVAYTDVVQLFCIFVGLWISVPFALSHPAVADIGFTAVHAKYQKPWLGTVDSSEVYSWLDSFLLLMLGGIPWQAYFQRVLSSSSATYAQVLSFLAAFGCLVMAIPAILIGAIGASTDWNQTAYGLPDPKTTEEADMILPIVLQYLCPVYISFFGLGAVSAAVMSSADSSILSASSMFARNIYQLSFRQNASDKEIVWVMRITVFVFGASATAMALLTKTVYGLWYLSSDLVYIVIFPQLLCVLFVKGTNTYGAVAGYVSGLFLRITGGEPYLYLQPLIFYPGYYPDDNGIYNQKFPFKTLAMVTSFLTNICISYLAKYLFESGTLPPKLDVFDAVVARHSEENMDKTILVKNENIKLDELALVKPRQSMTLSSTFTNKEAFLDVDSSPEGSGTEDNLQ
CHT block: inhibitors of human choline transporter CHT. CHT-expressing cells, membrane potential dye, choline response; stronger effect = lower value. AID 488975. Q9GZV3. B-score at 10 µM. 310,000 compounds, 0.86% hits;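 active = B-score over 3 SD under the library average, and starting fluorescence ratio not unusually high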;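 also: choline stimulus applied at its EC90 after an EC20 pre-addition; B-score computed on integrated fluorescence ratio after choline addition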
ANO1 activ: activators or potentiators of mouse TMEM16A chloride channel | HEK293 TMEM16A/YFP-H148Q/I152L, iodide quench fluorescence; stronger effect = lower value | B-score at 10 µM | 340,000 compounds, 0.3% hits | AID 623877;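 active = fluorescence-ratio B-score plate-corrected deviation score at least 3 library SD below zero, with starting fluorescence score within 5 deviations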;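 also: channel opened by trigger with iodide after compound preincubation; score built on the fluorescence ratio of max minus min over baseline; more negative score means more quench and so TMEM16A activation or potentiation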
ANO1 block: blocks the mouse calcium-activated chloride channel TMEM16A; HEK293 TMEM16A/YFP iodide influx fluorescence, ionomycin; normalized B-score (activity score, 25-100; higher = stronger inhibition) at 10 µM; 310,000 compounds, 1.2% hits;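 active = ratio plate-corrected score three or more library SD toward inhibition, starting fluorescence score within five deviations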;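 also: score derived from kinetic fluorescence span divided by baseline fluorescence per well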
CHT block conf: confirmation of human choline transporter CHT inhibitors. CHT-expressing cells, choline membrane potential dye; LV-to-AA substituted CHT, HEK293 cells. AID 493221. 2,400 compounds, 70% hits. CHT activity remaining % of control (stronger effect = lower value), % at 10 µM. shares compounds with CHT block;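 active = choline transporter activity left, mean of duplicates at 10 µM, below buffer-only control mean minus 3 SD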;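 also: depolarization triggered by choline at its EC90 following an EC20 pre-addition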
HEK293 CHT ctr: CHT inhibitor counter-screen hit in parental HEK293 cells. shares compounds with CHT block. membrane potential dye, choline response; active = decrease or increase beyond buffer ±3SD. membrane potential ratio readout (active if shifted either direction beyond buffer ±3SD; no single direction) at 10 µM. 2,400 compounds, 4% hits. AID 493222;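 also: parental cells lack the transporter so any hit is non-specific; ratio is peak minus trough fluorescence over baseline after EC90 choline challenge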
Large screens that a line does not name were inactive (follow-up assays come after a bar, where shown).

CCN(CC)S(=O)(=O)c1ccc(/C=C/C(=O)NC2CCCCC2)cc1	CHT block -7.1 | CHT block conf 46% | HEK293 CHT ctr inactive
O=C(NCc1ccccc1)C1CCN(S(=O)(=O)N2CCCCCC2)CC1	none
CCCN(C(=O)c1cn(CC)c2nc(C)ccc2c1=O)c1c(N)n(Cc2ccccc2)c(=O)[nH]c1=O	CHT block -5.3 | CHT block conf 33% | HEK293 CHT ctr inactive
CC1CCCC(C)N1CCCNC(=O)c1nn(C)c2c1CSc1ccccc1-2 (stereo not given)	CHT block -11 | CHT block conf 2.4% | HEK293 CHT ctr inactive
CCOC(=O)CC1=C(C(=O)OCC)C(c2cccs2)C(C#N)=C(N)O1 (stereo not given)	CHT block -5.3 | CHT block conf inactive | HEK293 CHT ctr inactive
CSc1nc(NCCCN(C)C)c2c3c(sc2n1)CN(C)CC3	none (no result: ANO1 activ)
CCCCc1cc(-c2n[nH]c(=S)o2)c2ccccc2n1	CHT block -8.4 | CHT block conf 67% | HEK293 CHT ctr inactive
CC1CCC(NC(=O)c2cccc(S(=O)(=O)N3CCN(c4ccc(F)cc4)CC3)c2)CC1 (stereo not given)	CHT block -5.6 | CHT block conf inactive | HEK293 CHT ctr inactive
CN(C)c1nc(OCCOC(=O)Nc2ccc(Cl)cc2Cl)nc(N(C)C)n1	none
COc1cccc(NC(=O)c2cc3ccccc3o/c2=N\O)c1	CHT block -6.3 | CHT block conf inactive | HEK293 CHT ctr inactive
CC(=O)/C(C#N)=C1\NC(=O)C(Cc2ccc(C)c(Cl)c2)S1 (stereo not given)	CHT block -7 | CHT block conf inactive | HEK293 CHT ctr inactive
O=C1NC(=S)N/C1=C/c1ccc(Oc2ccc(C(F)(F)F)cc2[N+](=O)[O-])c(Cl)c1	none
Cc1cc(C)nc(/N=C(\N)Nc2ccc(CC(=O)OC(C)C)cc2)n1	none
COC(=O)C1=CN(c2ccc(OC)cc2)C=C(C(=O)OC)C1c1ccc([N+](=O)[O-])cc1	none
O=C(Nc1cccc(CNCCc2c[nH]c3ccccc23)c1)c1ccccc1Cl	CHT block -6.3 | CHT block conf 31% | HEK293 CHT ctr inactive
CSc1nc2ccc(Cl)cc2[nH]1	none
CCOc1ccc(/C=C/C(=O)NC2CCCCC2)cc1	none
CNCc1c(OCc2ccc(F)cc2)ccc2ccccc12	CHT block -7.9 | CHT block conf 41% | HEK293 CHT ctr -13
Cn1c(=O)[nH]c(=O)c2c1nc(Br)n2C/C=N/Nc1ccccc1	none
COC(=O)c1ccc(C(=O)N2CCCC(Nc3ccc(C(C)C)cc3)C2)nc1 (stereo not given)	CHT block -5.2 | CHT block conf 58% | HEK293 CHT ctr inactive
O=S(=O)(c1ccccc1)N1CCN(c2nc(-c3cccnc3)nc3ccccc23)CC1	none (no result: CHT PAM, CHT block, ANO1 block)
O=C(Nc1sc2c(c1C(=O)O)CCC2)c1ccccc1	none
CCOC(=O)c1[nH]c2cc(OC)c(OC)cc2c1NC(=O)CCN1CCSCC1	none
CC(C)CN1CCNC(=O)C1CC(=O)NCCc1ccc(C(F)(F)F)cc1 (stereo not given)	CHT block -4.9 | CHT block conf inactive | HEK293 CHT ctr inactive
O=C(CS(=O)(=O)Nc1ccc(F)cc1Cl)Nc1ccc(F)cc1Cl	CHT block -11 | CHT block conf 66% | HEK293 CHT ctr inactive
CN(C)C(=O)c1ccccc1Sc1ccc(Cl)cc1Cl	CHT block -5 | CHT block conf inactive | HEK293 CHT ctr inactive
O=C(NC1CCN(C(=O)NCc2ccccc2)CC1)c1ccc(F)cc1	none
CS(=O)(=O)Nc1cc2c3c(c1)CCC(=O)N3CCC2	none
Cn1c(=N)n(CC(=O)c2ccc(Br)s2)c2ccccc21	none
COc1cc(COCC(O)CN2CCc3ccccc3C2)cc(OC)c1OC (stereo not given)	none
COc1ccc(S(=O)(=O)n2cnc3cc(C)c(C)cc32)cc1C	none
Cc1nn(-c2cc(N3CCCCC3)ccc2N)c(=O)c2ccccc12	none
Cc1cccn2c(=O)c(/C=C(\C#N)C(=O)NC3CCS(=O)(=O)C3)c(N3CCC(C)CC3)nc12 (stereo not given)	none
CCOCCCNC(=O)Cc1c(C(=O)O)[nH]c2ccc(Cl)cc12	none
O=C(CO/N=C/c1cccc([N+](=O)[O-])c1)Nc1ccc2ccccc2c1	none
Cc1[nH]nc2c1C(c1cccs1)C1=C(CC(C)(C)CC1=O)N2 (stereo not given)	none
CC(=O)Oc1cc2c3c(c1)/C(=C1/SC(=S)NC1=O)C(=O)N3C(C)(C)C=C2C	CHT block -6.8, ANO1 block 100 | CHT block conf 37% | HEK293 CHT ctr inactive
COc1ccc(Cn2cnc3c([N+](=O)[O-])c(C)c(C)cc32)cc1	CHT block -9.4 | CHT block conf 34% | HEK293 CHT ctr inactive
COc1cc(/C=C2/C(=O)N(c3cccc(Br)c3)N=C2C)cc(OC)c1O	CHT block -5.2 | CHT block conf 45% | HEK293 CHT ctr inactive
COc1cccc(N2CCN(C(=O)CC(C)(C)CC3=NS(=O)(=O)c4ccccc4N3)CC2)c1	CHT block -5.5 | CHT block conf inactive | HEK293 CHT ctr inactive
CCCCn1c(SCC(=O)Nc2cccc(OC)c2)nc2ccc(N3CCOCC3)cc2c1=O	CHT block -6 | CHT block conf 62% | HEK293 CHT ctr inactive
Cn1c(=O)c(Nc2ccc(O)cc2)c2c3c(cccc31)C(=O)c1ccccc1-2	CHT block -16 | CHT block conf 9.4% | HEK293 CHT ctr inactive
O=C(c1cc(COc2ccc(F)cc2Cl)on1)N1CCc2ccccc2C1	none
C/C(=N\NC(=O)c1cccc(S(=O)(=O)N2CCOCC2)c1)c1ccco1	none
COc1ccc2c(c1)-c1c(ssc1=S)C(C)(C)N2	CHT block -5.2 | CHT block conf 57% | HEK293 CHT ctr inactive
COC(=O)c1ccccc1NC(=O)CN(CCc1ccccc1)S(C)(=O)=O	none
CCc1c(C)nc2ncnn2c1NCCc1ccccc1	CHT block -5.2 | CHT block conf 47% | HEK293 CHT ctr inactive
O=C(Nc1sc2c(c1C(=O)O)CCCC2)c1ccc(Cl)cc1	CHT block -6.3 | CHT block conf 53% | HEK293 CHT ctr inactive
Cc1ccc([C@@H]2CC=C(C(=O)O)[C@H](c3ccc(F)cc3)N2S(=O)(=O)c2ccc(C)cc2)cc1	none
CC(=O)/C(=N/Nc1ccccc1)Sc1nnc(C(O)c2ccccc2)n1-c1ccccc1 (stereo not given)	CHT block -5 | CHT block conf inactive | HEK293 CHT ctr inactive
C=CCNc1nc(N2CCOCC2)c(C#N)c2c1CN(C)CC2	none
Cc1ccc(-c2nn(-c3ccccn3)c(=O)c3ccccc23)cc1	CHT block -5.2 | CHT block conf 67% | HEK293 CHT ctr inactive
CCC(NCc1cccnc1)c1ccc(OC)c(OC)c1 (stereo not given)	none (no result: CHT PAM, CHT block, ANO1 block)
COc1ccc(CCN(C)C(=O)c2ccc(COc3ccccc3)o2)cc1OC	CHT block -6.9 | CHT block conf 55% | HEK293 CHT ctr inactive
Cc1ccccc1C(=O)c1cccn1CC(=O)NC(C)CCc1ccccc1 (stereo not given)	none

Bioassay records: PubChem, Johns Hopkins Ion Channel Center
